# MITF inhib: inhibitors of MITF, primary screen, MITF inhibitor project, cell-based, luminescence; inhibition, % (no concentration beside the values); 37,000 tested, 0.28% active; TRPM1 promoter luciferase, 24 h; in the data active = inhibition above about 85%;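 note: human melanocyte line stably carrying TRPM1 promoter luciferase reporter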
# PD-1 reversal: activators reversing PD-1 mediated T-cell inhibition, primary screen, luminescence, primary human CD4 T cells, PD-L1 beads. CellTiter-Glo 96 h. 29,000 tested, under 10 active. activation, % (test concentration not listed). AID 2316, 2010; call rule not given here
# YB-1 expression: inhibitors of YB-1 gene expression, primary screen, cell-based, fluorescence | U2OS, qRT-PCR YB-1 vs CDIP delta delta Cp, 16 h; hits give high values; zero = DMSO, each unit about twofold | 30,000 tested, 0.37% active | delta delta Cp (YB-1 minus CDIP) (no concentration beside the values) | AID 434959, 2010;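 active = delta delta Cp rounded down to an integer at or above 3, about 3 SD of DMSO wells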;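 note: higher means less YB-1 transcript or more CDIP transcript relative to DMSO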
# Shh pathway inh: Hedgehog pathway signaling inhibitors, primary screen, luminescence, Shh-LIGHT2 cells, Gli-luciferase | Shh-LIGHT2 Gli-luciferase reporter, 30 h | inhibition, % (no concentration beside the values) | 22,000 tested, 2.1% active | AID 2313, 2010;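 active = mean inhibition across valid replicates above about 65%, limit read from the data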;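 note: pathway switched on by Shh-conditioned medium diluted 1 in 25 in low serum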
# Numbers stand for hits; 0 = inactive; - = no result given. Only a selection was taken, and hits are over-represented in it overall.
SMILES,MITF inhib,PD-1 reversal,YB-1 expression,Shh pathway inh
COc1cccc2c1C(=O)c1c(O)c3c(c(O)c1C2=O)C[C@@](O)(C(=O)CO)C[C@@H]3OC1CC(N)C(O)C(C)O1 (stereo partly specified),0,0,0,83
CCCn1c2ccccc2c2nnc(SCCN3CCCCC3)nc21,0,-,-,-
Cc1noc(C)c1NC(=O)N(C)C[C@H]1Oc2ccc(NC(=O)Cc3cn(C)c4ccccc34)cc2CC(=O)N([C@@H](C)CO)C[C@@H]1C,0,0,0,-
C[C@@H]1CN([C@H](C)CO)C(=O)c2cc(N(C)C)ccc2O[C@@H]1CN(C)Cc1ccc(-c2ccccc2)cc1,0,0,0,0
COc1cccc2c1C(=O)c1c(O)c3c(c(O)c1C2=O)C[C@@](O)(C(=O)CO)C[C@@H]3O[C@H]1C[C@H](N)[C@H](O)[C@H](C)O1,0,0,0,90
C[C@H]1CN([C@@H](C)CO)C(=O)c2cccc(NS(=O)(=O)c3ccc(Cl)cc3)c2O[C@H]1CN(C)C(=O)NC1CCCCC1,0,0,0,0
C[C@@H]1CN([C@@H](C)CO)C(=O)c2cccc(NS(=O)(=O)c3ccc(Cl)cc3)c2O[C@@H]1CN(C)C(=O)Nc1ccc(C(F)(F)F)cc1,88,0,0,0
CCOC(=O)c1cnn(C(=O)Cc2cccc(OC)c2)c1N,0,0,5.2,0
Nc1nc(Cl)nc2c1ncn2C1C[C@@H](O)C(CO)O1 (stereo partly specified),0,0,0,72
C[C@H](CO)N1C[C@H](C)[C@H](CN(C)C(=O)NC2CCCCC2)Oc2c(NS(=O)(=O)c3ccc(Cl)cc3)cccc2C1=O,0,0,0,100
N#Cc1c(SCC(=O)c2ccc(F)cc2)nsc1SCC(=O)c1ccc(F)cc1,0,0,0,81
C[C@@H]1CCCCO[C@@H](CN(C)C(=O)CCCN(C)C)[C@@H](C)CN([C@H](C)CO)C(=O)c2cc(NC(=O)c3ccccc3)ccc2O1,0,-,9.6,-
C[C@@H]1CCCCO[C@H](CN(C)C(=O)CCCN(C)C)[C@@H](C)CN([C@H](C)CO)C(=O)c2cc(NC(=O)Nc3ccccc3)ccc2O1,0,0,0,0
C[C@H](CO)N1C[C@H](C)[C@H](CN(C)Cc2ccc(Cl)c(Cl)c2)Oc2c(NS(=O)(=O)c3ccc(Cl)cc3)cccc2C1=O,0,-,0,90
Cc1cc(OCC(=O)Nc2ccc(O)cc2C(=O)O)cc(C)c1Cl,0,-,-,-
Cc1ccc(S(=O)(=O)Nc2cccc3c2O[C@H](CN(C)Cc2ccc(Oc4ccccc4)cc2)[C@@H](C)CN([C@H](C)CO)C3=O)cc1,0,0,19,0
COc1ccc(S(=O)(=O)Nc2cccc3c2O[C@@H](CN(C)C(=O)NC2CCCCC2)[C@@H](C)CN([C@H](C)CO)C3=O)cc1,0,0,0,66
COc1ccc(NC(=O)Nc2ccc3c(c2)CC(=O)N([C@H](C)CO)C[C@@H](C)[C@H](CN(C)C(=O)Nc2c(C)noc2C)O3)cc1,0,0,0,0
Cc1ccccc1OCC(=O)Nc1ccc([N+](=O)[O-])cc1O,0,-,-,-
O=C(O)CCNc1ncnc2c1oc1ccccc12,0,0,-,-
COc1ccc(S(=O)(=O)Nc2cccc3c2O[C@@H](CN(C)CC2CCCCC2)[C@@H](C)CN([C@H](C)CO)C3=O)cc1,0,0,0,71
C[C@@H]1CN([C@H](C)CO)C(=O)c2cccc(NS(=O)(=O)c3ccc(Cl)cc3)c2O[C@@H]1CN(C)C(=O)Nc1ccc(C(F)(F)F)cc1,0,0,0,0
Cc1ccc(S(=O)(=O)N(C)C[C@H]2Oc3ccc(NC(=O)Cn4cnnn4)cc3C(=O)N([C@@H](C)CO)C[C@@H]2C)cc1,0,0,0,-
Cc1cccc(NC(=O)CSc2nsc(SCC(=O)Nc3cccc(C)c3)c2C#N)c1,0,0,0,0
C[C@@H]1CCCCO[C@@H](CN(C)C(=O)CCCN(C)C)[C@@H](C)CN([C@H](C)CO)C(=O)c2cc(NS(C)(=O)=O)ccc2O1,0,0,9.7,-
C[C@@H]1CCCCO[C@H](CN(C)CC2CCCCC2)[C@@H](C)CN([C@H](C)CO)C(=O)c2cc(NC(=O)c3ccncc3)ccc2O1,0,0,6.4,0
O=C(Nc1ccc([N+](=O)[O-])cc1O)Nc1ccccc1Br,0,0,3,0
C[C@H]1CN([C@@H](C)CO)C(=O)c2cc(NC(=O)Nc3ccc4c(c3)OCO4)ccc2O[C@H]1CN(C)C(=O)Nc1ccc2c(c1)OCO2,0,0,0,0
